Bioassay records deposited in PubChem BioAssay by National Center for Advancing Translational Sciences (NCATS).
SNCA viab count: cell viability loss counter-screen; Potency, µM (highest dose often 57.1 µM), inactives show at the highest dose activity change, negative = cytotoxicity, hits mostly cytotoxic; AID 1671193; HEK-293-SNCA-luc viability, GF-AFC fluorescence, 24 h; 150,000 tested, 0.12% active;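 note: potency is the fitted concentration of half-maximal effect; 0% = DMSO-treated cells and -100% = medium-only wells without cells; nearly all actives have a fitted effect of over 30% in size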
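Cytotoxicity counterscreen: after 24 h compound treatment of genome-edited SNCA-luciferase HEK-293 cells, live-cell protease substrate GF-AFC read by fluorescence after 30 min; activity scaled between DMSO (0%) and medium-only (-100%), curves Hill-fitted.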
SNCA expr inh: SNCA gene expression inhibition; HEK-293 SNCA-luciferase knock-in, luminescence, 24 h; Potency, µM (highest dose often 57.2 µM), for inactives: at the top dose activity change, negative = inhibition, most hits filed as inhibitors; 140,000 tested, 0.17% active;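 note: potency is the fitted concentration of half-maximal effect; plate controls were DMSO cells for no effect and cell-free wells for full effect; nearly all actives have a fitted effect of over 45% in size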
IP6K1 inh: IP6K1 kinase inhibition; 140,000 tested, 0.81% active; IP6K1 kinase, ADP-Glo luminescence, 2 h; active compounds read low; Q92551; activity change, % (series mostly up to about 58 µM); in the data active = activity change below about -25%
Target sequence (Q92551 whole entry, looked up): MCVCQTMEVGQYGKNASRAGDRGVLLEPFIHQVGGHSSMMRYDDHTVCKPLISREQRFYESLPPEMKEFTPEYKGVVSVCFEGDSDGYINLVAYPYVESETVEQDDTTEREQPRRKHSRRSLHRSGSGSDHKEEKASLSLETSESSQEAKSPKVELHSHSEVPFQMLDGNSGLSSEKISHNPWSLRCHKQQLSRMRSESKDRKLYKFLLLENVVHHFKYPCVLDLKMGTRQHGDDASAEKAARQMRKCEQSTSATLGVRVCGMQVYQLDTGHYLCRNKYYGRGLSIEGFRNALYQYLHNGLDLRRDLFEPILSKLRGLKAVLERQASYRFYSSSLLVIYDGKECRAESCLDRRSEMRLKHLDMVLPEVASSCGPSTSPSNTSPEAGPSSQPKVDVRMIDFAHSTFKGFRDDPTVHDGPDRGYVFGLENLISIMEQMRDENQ
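ADP-Glo luminescence measures ADP made by human IP6K1 during a 2 h RT reaction with ATP/IP6 (mix at 1.3 mM/130 uM); top library doses 57.5 and 19.1 uM final.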
GPT2 inhibitor: inhibitors of human GPT2 alanine aminotransferase; Q8TD30; Recombinant GPT2, coupled pyruvate oxidase/HRP Amplex Red fluorescence; Potency, µM (doses to about 57.7 µM), without a hit: at the highest dose activity change, negative = inhibition, actives largely listed as inhibitors; AID 1671188; 100,000 tested, 0.25% active; note: potency is the fitted concentration of half-maximal effect; nearly all actives have a fitted effect of over 60% in size
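Fluorescence of coupled pyruvate oxidase/HRP/Amplex Red system (50uM Amplex, 30 min, dark) reports pyruvate formed by GPT2. Enzyme reaction: 10ng/uL GPT2, 2mM L-alanine, 250uM a-KG, 30 min room temperature, pH 7.5; 50uM AOA control.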
IP6K1 conf: human IP6K1 inhibition, confirmatory. shares compounds with IP6K1 inh. recombinant IP6K1 kinase, ADP-Glo luminescence, 2 h. 1,200 tested, 13% active. Potency, µM (highest dose often 49 µM), without a hit: at the top dose activity change, negative = inhibition, usual class: inhibitors. AID 1645852; note: potency is the fitted concentration of half-maximal effect; nearly all actives have a fitted effect of over 65% in size
Numbers without * were called inactive; ! = not confirmed by another sample; [ ] = dose if it differs, or a comment. A selection: hits, their analogues and other compounds. The true share with any hit is near 1.1%. Unless noted, calls come from the whole dose curve; as a rule, active = well fitted curve in the direction sought with a large enough effect; inconclusive = small, poorly fitted or top-dose-only effect, or another doubt; inactive = no such curve, though single readings can be large; an effect the other way counts as inactive or inconclusive. Unless noted, % is set by controls: 0 for no effect and ±100 for the full control effect.

`Cc1ccc(Nc2ccnc(N3CCC(C(=O)N4CCCCC4)CC3)n2)cc1` gave SNCA viab count -5%[12.5 µM], SNCA expr inh 5%, IP6K1 inh -11 and GPT2 inhibitor inactive.
For O=C(c1ccc(Cl)cc1)N1CCCN(c2ccnc3ccnn23)CC1 the results were SNCA viab count -1%, SNCA expr inh 0%, IP6K1 inh 2 and GPT2 inhibitor -7%.
Screening COc1ccc(CCNC(=O)CS(=O)Cc2nc(-c3ccc(C)cc3)oc2C)c(OC)c1 (stereo not given) returned SNCA viab count -9%, SNCA expr inh -1%, IP6K1 inh -26* and IP6K1 conf -6%.
`Cc1ccc(C)c(OCC(=O)c2ccc3c(c2)N(CCCC(=O)NCC2CC2)C(=O)CO3)c1` gave SNCA viab count inconclusive, SNCA expr inh -11%, IP6K1 inh 16 and GPT2 inhibitor inactive.
CC(C)NC(=O)N1CC[C@H](N=C2Nc3cc(F)ccc3N(CC(F)F)c3ccc(Cl)cc32)C1 was read as SNCA viab count 6%[12.5 µM], IP6K1 inh -5, GPT2 inhibitor inactive and IP6K1 conf -6%[13.7 µM].
For CCC1(C)Cc2c(sc3nc(SC)n(-c4ccc(C)cc4)c(=O)c23)CO1 (stereo not given) the results were SNCA viab count 11%, SNCA expr inh 6%, IP6K1 inh -50* and IP6K1 conf 22%.
Screening Cc1ccc(-c2cc3c(=O)n(CCNC(=O)c4cccc(C#N)c4)ccn3n2)c(C)c1 returned SNCA viab count -15%, SNCA expr inh 32%, IP6K1 inh -1 and GPT2 inhibitor inactive.
O=C(c1ccc(-c2ncc3cnc(-c4cccc(F)c4)cn23)cc1)N1CC(O)C1 was read as SNCA viab count 3%[87.6 µM], SNCA expr inh 17%[87.6 µM], IP6K1 inh -29*, GPT2 inhibitor inactive and IP6K1 conf -14%.
For COc1ccccc1CNC(=O)c1cc2cccc3c2n1CC(C)S3 (stereo not given) the results were SNCA viab count -15%, SNCA expr inh inconclusive, IP6K1 inh -33* and IP6K1 conf -17%.
For Cc1ccccc1NC(=O)c1c(C)oc2ccc(O)c(CN3CCCCCC3)c12 the results were SNCA viab count -10%, SNCA expr inh 14%, IP6K1 inh -26* and IP6K1 conf -9%.
Screening CCN1CC(c2ccccc2)CC2(CCN(C(=O)COC)CC2)C1 (stereo not given) returned SNCA viab count -8%, SNCA expr inh 5%, IP6K1 inh -27*, GPT2 inhibitor inactive and IP6K1 conf -12%.
For O=C(Nc1ccc2nn(-c3ccc(F)cc3)nc2c1)c1cccc2c(Cl)cccc12 the results were SNCA viab count 0%, SNCA expr inh 47%, IP6K1 inh -28* and IP6K1 conf 34%.
Cc1nc2cccnc2n1CC1CCCN(S(=O)(=O)c2cccc(Br)c2)C1 (stereo not given) was read as SNCA viab count -19%, SNCA expr inh -19%, IP6K1 inh 2 and GPT2 inhibitor inactive.
`COc1cccc(CC(=O)N2CCC3(CC2)CN(c2ccccc2)C3=O)c1` gave SNCA viab count -3%, SNCA expr inh -22%, IP6K1 inh 1 and GPT2 inhibitor 4%.
Cc1nn(-c2ccccc2)c(C)c1[C@@H]1C=C[C@@H](NC(=O)c2ccco2)C1 was read as SNCA viab count inconclusive, SNCA expr inh 7%[87.6 µM], IP6K1 inh 3 and GPT2 inhibitor 5%[88.5 µM].
Screening Cc1oncc1C(=O)Nc1ccc(C(F)(F)F)cc1 returned SNCA viab count 0%, SNCA expr inh -22%, IP6K1 inh 30, GPT2 inhibitor -6% and IP6K1 conf 2%.
Screening COc1cc(CN2CCN(S(=O)(=O)c3ccc(F)cc3)CC2)cc(OC)c1OC returned SNCA viab count -12%, SNCA expr inh -4%, IP6K1 inh -34* and IP6K1 conf 2%.
Screening COCCCNc1nc(NCc2cccc(Cl)c2)c2cnn(C)c2n1 returned SNCA viab count -15%, SNCA expr inh -29%, IP6K1 inh -32* and IP6K1 conf inconclusive.
Screening Cc1nc(-c2cccc(Cl)c2)n(CC(=O)Nc2ccc(C(F)(F)F)cc2)c(=O)c1CCO returned SNCA viab count inconclusive, SNCA expr inh inconclusive, IP6K1 inh 2 and GPT2 inhibitor inconclusive.
